This is a sample that favours compounds with a hit; in the whole collection about 4% have one here.
Wnt act – Wnt/beta-catenin pathway activation. Wnt/beta-catenin reporter cell assay, activator, plate reader. activation, % at 9.35 µM. 300,000 tested, 1.2% active; in the data active = activation above about 30%, passing the limit was not always enough; inconclusive = no clear call, values can overlap the other calls
Statin myotox sup – suppression of simvastatin myotoxicity | rescue of ATP level, % at 7.49 µM | AID 602340 | C2C12 myotubes + simvastatin, ATP luminescence, 48 h; scaled: DMSO 0, geranylgeraniol control 100 | 330,000 tested, 0.78% active;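 active = mean ATP rescue above about 67%, or every replicate alone reaching that limit, limit read from the data, passing the limit was not always enough; inconclusive = no clear call, values can overlap the other calls; inactive = mean under the limit and some replicate under it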;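 note: myotubes were challenged with 10 µM simvastatin during compound exposure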
EBV LMP1 NFkB – Epstein-Barr LMP1 NF-kappaB reporter inhibition. AID 504558. 350,000 tested, 0.69% active. LMP1-induced NF-kappaB luciferase reporter cells, luminescence. inhibition, % at 12.5 µM; in the data active = inhibition above about 41%; inconclusive = no clear call, values can overlap the other calls
MITF TRPM1 HTS – MITF TRPM1 promoter activation in melanoma cells. AID 588334. 300,000 tested, 0.75% active. SK-MEL-5 TRPM1-promoter luciferase, 24 h; % of positive control, neutral wells = 0. activation, % at 12.5 µM;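 active = mean activation of at least 80% with every replicate also reaching 80%; inconclusive = mean reaches 80% but some replicate falls short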
esBAF inh – blocks esBAF chromatin remodeling in mouse ES cells; AID 602393; Bmi1-luciferase knock-in reporter, 24 h; 100% = twice the neutral-well signal; reporter increase, % at 12.5 µM; 350,000 tested, 2% active; in the data active = activation above about 40%; inconclusive = no clear call, values can overlap the other calls;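 note: a rise in the Bmi1 reporter signal indicates esBAF inhibition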
MITF TRPM1 inh – reduces MITF-dependent TRPM1 promoter luciferase signal; SK-MEL-5 TRPM1 promoter luciferase, 24 h; inhibition, % at 12.5 µM; 330,000 tested, 0.83% active; AID 488899;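 active = mean inhibition across replicates of 60% or more, whatever share of single replicates reaches that level; inconclusive = some that reach 60%, reason not given; inactive = mean inhibition across replicates below 60%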
Of the large screens only hits and unclear results are named; the others gave an inactive call; ! = a repeat was not active.

COc1cccc2sc3cc(C#Cc4ccccn4)ccc3c(=O)c12	MITF TRPM1 HTS 101, esBAF inh inconclusive
O=C(COc1ccc(Br)cc1CO)Nc1ccccc1	Wnt act 31, esBAF inh 56 (no result: MITF TRPM1 HTS)
Nc1ccc2c3c(cccc13)-c1ccccc1-2	Statin myotox sup 126 (no result: esBAF inh)
C[C@H](CO)N1C[C@H](C)[C@@H](CN(C)S(=O)(=O)c2ccccc2)OCCCC[C@H](C)Oc2ccc(N(C)C)cc2C1=O	Statin myotox sup 91.6 (no result: Wnt act, EBV LMP1 NFkB, MITF TRPM1 HTS, MITF TRPM1 inh)
C[C@H](CO)N1C[C@H](C)[C@H](CN(C)S(=O)(=O)c2cccs2)OCCCC[C@H](C)Oc2ccc(NC(=O)Nc3ccc(F)cc3)cc2C1=O	Statin myotox sup inconclusive (no result: Wnt act, EBV LMP1 NFkB, MITF TRPM1 HTS, MITF TRPM1 inh)
CCOC(=O)c1nn(-c2ccc(Br)cc2)cc1C(=O)c1cccc2ccccc12	esBAF inh 78 (no result: Wnt act)
COc1ccc(NC(=O)c2ccc3c(=O)n4c(nc3c2)CCCCC4)cc1	none
COc1ccc(NC(=S)Nc2ccccc2)cc1	none
Fc1cccc(Nc2nc3ccccc3n3nnnc23)c1	none
CCc1[nH]nc2c1C(c1ccc(C)o1)C(C#N)=C(N)O2 (stereo not drawn)	none (no result: Statin myotox sup, esBAF inh)
CS(=O)(=O)N1CCN(C(=O)c2ccccc2F)CC1	Statin myotox sup 95
CCCc1cc(NCCCO)n2c(nc3ccccc32)c1C#N	none (no result: Statin myotox sup, EBV LMP1 NFkB, MITF TRPM1 HTS, esBAF inh, MITF TRPM1 inh)
O=c1oc2ccccc2cc1-c1cn2cccnc2n1	none (no result: Wnt act, Statin myotox sup, MITF TRPM1 HTS)
S=C(NCCc1cccc(Cl)c1)NC1CCCCC1	esBAF inh 65.8
Cc1nc2c(-c3ccc(Cl)cc3)cnn2c2c1CCC2	Wnt act inconclusive (no result: Statin myotox sup, esBAF inh)
CN1CCN(CC(=O)Nc2cccc(S(=O)(=O)N(C)c3ccccc3)c2)CC1	EBV LMP1 NFkB 74.0
Cc1ccccc1CNc1nc(N)n(-c2ccccc2)n1	none
COC(=O)c1cc(NC(=O)c2ccc(C)cc2)c(=O)oc1C	esBAF inh 45.4
O=C(COc1ccc(Br)cc1CO)Nc1ccccc1F	MITF TRPM1 HTS 102
CC[C@H](C)[C@@H](CNC)NC[C@@H](Cc1ccc(O)cc1)NCC(C)(C)C	none
C=CCNC(=O)c1ccc(-c2ccc([N+](=O)[O-])cc2)o1	none
COc1ccc(-c2ccc3c(n2)CCCN3Cc2ccccc2C(F)(F)F)cc1	Wnt act 38 (no result: Statin myotox sup, EBV LMP1 NFkB, MITF TRPM1 HTS, esBAF inh, MITF TRPM1 inh)
O=[N+]([O-])c1cccc(C(=S)N2CCCC2)c1	none (no result: Statin myotox sup, esBAF inh)
CCN(CC)c1ccc(NC(=O)c2cnn(CC)c2)cc1	esBAF inh 54 (no result: Wnt act)
CS(=O)(=O)N(Cc1ccc(F)cc1)Cc1nc2ccccc2c(=O)[nH]1	Statin myotox sup 99 (no result: Wnt act)
CC(C)OC(=O)c1ccc(NC(=O)c2ccco2)cc1	MITF TRPM1 HTS 109.7, esBAF inh 60.6 (no result: Statin myotox sup)
COc1cc(/C=N/NC(=Nc2ccc(C)cc2)c2nc3ccccc3s2)ccc1O	MITF TRPM1 inh 69 (no result: Wnt act)
CN(C(=O)COC(=O)c1ccccc1C(=O)c1ccccc1)c1ccccc1	none
O=C(/C=C/c1ccccc1Cl)Nc1ccncc1	none (no result: Wnt act, esBAF inh)
CN(C)C(=O)CSc1nc(-c2ccccc2)nc2c1CCCC2	Statin myotox sup 76.6
Cc1cccc(C(=O)NNC(=O)Nc2ccccc2)c1	none (no result: Wnt act)
O=C(COc1ccccc1Br)NC(=O)NC1CCCC1	MITF TRPM1 HTS 141
O=C(CSc1nnc(-c2cccnc2)o1)Nc1ccccc1F	Wnt act 40
Cc1ccc(C(=O)COc2ncnc3cc(Cl)ccc23)cc1	none (no result: EBV LMP1 NFkB, MITF TRPM1 HTS, MITF TRPM1 inh)
COc1ccc(Cc2c(-c3ccc(C)cc3)nc3ccc(Cl)cn23)c(C)c1	esBAF inh 65 (no result: EBV LMP1 NFkB, MITF TRPM1 HTS, MITF TRPM1 inh)
Cc1ccc(NC(=S)NCc2cccs2)cc1	EBV LMP1 NFkB 87 (no result: Wnt act, Statin myotox sup, esBAF inh)
COCC(C)NC(=O)c1ccccc1OC(C)=O (stereo not drawn)	none (no result: Wnt act)
O=C(CN(C(=O)Cn1nnc(-c2cccs2)n1)c1ccc2c(c1)OCCO2)NC1CCCCC1	none (no result: Wnt act)
CCC1([N+](=O)[O-])COC(C=Cc2ccccc2)OC1 (stereo not drawn)	esBAF inh 54
CC1CCCN(C(=O)COC(=O)c2n[nH]c3ccccc23)C1 (stereo not drawn)	EBV LMP1 NFkB 60.9, MITF TRPM1 HTS inconclusive, esBAF inh 69.9 (no result: Wnt act)
O=C1C(C2=NC(C(=O)O)C3C(=O)N(c4ccccc4)C(=O)C23)=C(O)c2ccccc21 (stereo not drawn)	none (no result: MITF TRPM1 HTS)
COc1ccccc1NC(=O)C(=O)c1cn(CC(=O)N2CCOCC2)c2ccccc12	MITF TRPM1 HTS inconclusive, esBAF inh inconclusive
Cc1csc(NC(=O)/C=C/c2ccc(C)o2)n1	none (no result: Statin myotox sup, esBAF inh)
CCCn1c(=O)c2ccccc2n2c(SCc3nc4ccccc4s3)nnc12	esBAF inh 42
COc1cc2c(cc1OC)C(=O)CCS2	Statin myotox sup 124.7 (no result: Wnt act)
O=C(Nc1ccccc1O)c1ccc(NS(=O)(=O)c2cccc3cccnc23)cc1	Wnt act inconclusive, EBV LMP1 NFkB 47
Cc1cc(C(=O)Nc2cccc3c2O[C@H](CN(C)S(=O)(=O)c2cccs2)[C@H](C)CN([C@@H](C)CO)C3=O)n(C)n1	none (no result: Wnt act, EBV LMP1 NFkB, MITF TRPM1 HTS, MITF TRPM1 inh)
CC(CN1CCN(C)CC1)OC(=O)c1ccc(Cl)cc1 (stereo not drawn)	none (no result: Wnt act, Statin myotox sup, esBAF inh)
Nn1c(SCc2ccccc2F)nnc1-c1cccnc1	Wnt act 52 (no result: Statin myotox sup, EBV LMP1 NFkB, MITF TRPM1 HTS, esBAF inh, MITF TRPM1 inh)
CC(/C=N/NC(=O)c1cccnc1)=C\c1ccccc1	Wnt act 35
C[C@]12CC[C@@H]3c4ccc(OS(=O)(=O)O)cc4CC[C@H]3[C@@H]1CCC2=O	EBV LMP1 NFkB 65.8!
OCCC1CN(Cc2nc(-c3ccccc3)cs2)CCN1C1CCCC1 (stereo not drawn)	Wnt act 34
Oc1ccc2ccccc2c1C=NCc1ccccc1	none (no result: Statin myotox sup, esBAF inh)
Cc1ccc(/C=C/C(=O)c2ccc(C)cc2)cc1	none (no result: Wnt act, MITF TRPM1 HTS)
Fc1ccc2nc(Nc3ccccc3)sc2c1	MITF TRPM1 HTS inconclusive, esBAF inh 92
O=C(Nc1nc(-c2ccccn2)cs1)C1CCCC1	none
O=C1/C(=N\S(=O)(=O)c2cccs2)C([n+]2cccc(Cc3ccccc3)c2)=C([O-])c2ccccc21	MITF TRPM1 inh 91 (no result: Wnt act, Statin myotox sup, MITF TRPM1 HTS, esBAF inh)
Cc1ccc(NC(=O)CN(C)CC(=O)NC2CCCc3ccccc32)cc1 (stereo not drawn)	Wnt act 39.8
Clc1ccc2nc(CSCc3ccccc3)cn2c1	Wnt act 67 (no result: Statin myotox sup, esBAF inh)
C[C@H]1CN([C@@H](C)CO)C(=O)CCCn2cc(nn2)CO[C@@H]1CN(C)C(=O)NC1CCCC1	none (no result: Wnt act, EBV LMP1 NFkB, MITF TRPM1 HTS, MITF TRPM1 inh)
CN(C)c1ccc(/C=C/c2ccncc2)cc1	Wnt act 43.5
O=C(Nc1nc(-c2ccccn2)cs1)c1cc2ccccc2o1	none
C[C@@H]1CCCCO[C@@H](CN(C)C(=O)C2CCCCC2)[C@@H](C)CN([C@@H](C)CO)C(=O)c2cc(NC(=O)c3ccncc3)ccc2O1	none (no result: Wnt act, EBV LMP1 NFkB, MITF TRPM1 HTS, MITF TRPM1 inh)
Cc1cc(C)cc(NC(=O)c2ccc(CNc3c(N4CCOCC4)c(=O)c3=O)cc2)c1	none
OCc1cn(-c2ccccc2)nc1-c1ccc(-c2nn(-c3ccccc3)cc2CO)cc1	none (no result: Statin myotox sup)
CN(C)c1ccc(NC(=S)N2CCN(c3ncc(C(F)(F)F)cc3Cl)CC2)cc1	Wnt act 52 (no result: Statin myotox sup, esBAF inh)
O=C(Nc1ccccc1)Nc1ccc2ocnc2c1	esBAF inh 57
Cc1cccc(C(=O)NCN2CCN(c3ccccc3C#N)CC2)c1	EBV LMP1 NFkB 82

Screening results as filed in PubChem BioAssay.
